{"source": "the supplement of paper PMC8728848", "test_in_all_cases": "glycan array binding signal (z-score within array); higher = stronger binding", "conditions_in_all_cases": "glycan notation: IUPAC condensed, linker removed", "key": {"[1]": {"molecular_target": "Fuc(a1-2)Gal6S(b1-4)Glc6S", "summary_of_the_method": "(§1)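 From the Consortium for Functional Glycomics database, 3228 arrays were curated, keeping only those whose protein sequence was available. Binding is given as a within-array Z-score averaged across arrays sharing a protein sequence and across linkers. Negative Z-scores can be read as non-binding.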"}, "[2]": {"molecular_target": "Fuc(a1-2)[Gal(a1-3)]Gal(b1-3)GlcNAc(b1-3)GalNAc", "summary_of_the_method": "as §1"}, "[3]": {"molecular_target": "Fuc(a1-2)[Gal(a1-4)]Gal(b1-4)GlcNAc", "summary_of_the_method": "as §1"}, "[4]": {"molecular_target": "Fuc(a1-2)[GalNAc(a1-3)]Gal(b1-3)GalNAc(b1-3)Gal(a1-4)Gal(b1-4)Glc", "summary_of_the_method": "as §1"}, "[5]": {"molecular_target": "Fuc(a1-2)[GalNAc(a1-3)]Gal(b1-3)GlcNAc(b1-2)Man(a1-3)[Fuc(a1-2)[GalNAc(a1-3)]Gal(b1-3)GlcNAc(b1-2)Man(a1-6)]Man(b1-4)GlcNAc(b1-4)GlcNAc", "summary_of_the_method": "as §1"}, "[6]": {"molecular_target": "Fuc(a1-2)[GalNAc(a1-3)]Gal(b1-4)[Fuc(a1-3)]GlcNAc", "summary_of_the_method": "as §1"}, "[7]": {"molecular_target": "Fuc(a1-3)[Gal(b1-4)]GlcNAc(b1-2)Man(a1-3)[Fuc(a1-3)[Gal(b1-4)]GlcNAc(b1-2)Man(a1-6)]Man(b1-4)GlcNAc(b1-4)[Fuc(a1-6)]GlcNAc", "summary_of_the_method": "as §1"}, "[8]": {"molecular_target": "Fuc(a1-3)[Gal(b1-4)]GlcNAc(b1-3)Gal(b1-4)[Fuc(a1-3)]GlcNAc", "summary_of_the_method": "as §1"}, "Gal(a1-2)Gal": {"molecular_target": "Gal(a1-2)Gal", "summary_of_the_method": "as §1"}, "[9]": {"molecular_target": "Gal(a1-3)Gal(b1-4)GlcNAc(b1-2)Man(a1-3)[Gal(a1-3)Gal(b1-4)GlcNAc(b1-2)Man(a1-6)]Man(b1-4)GlcNAc(b1-4)GlcNAc", "summary_of_the_method": "as §1"}, "[10]": {"molecular_target": "Gal(b1-3)GlcNAc(b1-2)Man(a1-3)[GlcNAc(b1-4)][Gal(b1-3)GlcNAc(b1-2)Man(a1-6)]Man(b1-4)GlcNAc(b1-4)GlcNAc", "summary_of_the_method": "as §1"}, "[11]": {"molecular_target": "Gal(b1-3)GlcNAc(b1-3)Gal(b1-3)GlcNAc", "summary_of_the_method": "as §1"}, "[12]": {"molecular_target": "Gal(b1-3)[Fuc(a1-4)]GlcNAc", "summary_of_the_method": "as §1"}, "[13]": {"molecular_target": "Gal(b1-3)[Fuc(a1-4)]GlcNAc(b1-3)Gal(b1-3)[Fuc(a1-4)]GlcNAc", "summary_of_the_method": "as §1"}, "[14]": {"molecular_target": "Gal(b1-3)[GlcNAc(b1-6)]GalNAc", "summary_of_the_method": "as §1"}, "[15]": {"molecular_target": "Gal(b1-4)GlcNAc(b1-2)Man(a1-3)[Gal(b1-4)GlcNAc(b1-2)Man(a1-6)]Man(b1-4)GlcNAc(b1-4)GlcNAc", "summary_of_the_method": "as §1"}, "[16]": {"molecular_target": "Gal(b1-4)GlcNAc(b1-2)Man(a1-3)[Gal(b1-4)GlcNAc(b1-2)Man(a1-6)][GlcNAc(b1-4)]Man(b1-4)GlcNAc(b1-4)[Fuc(a1-6)]GlcNAc", "summary_of_the_method": "as §1"}, "[17]": {"molecular_target": "Gal(b1-4)GlcNAc(b1-2)Man(a1-3)[Man(a1-6)]Man(b1-4)GlcNAc(b1-4)GlcNAc", "summary_of_the_method": "as §1"}, "[18]": {"molecular_target": "Gal(b1-4)GlcNAc(b1-2)Man(a1-6)[GlcNAc(b1-2)Man(a1-3)]Man(b1-4)GlcNAc(b1-4)GlcNAc", "summary_of_the_method": "as §1"}, "[19]": {"molecular_target": "Gal(b1-4)GlcNAc(b1-2)[Gal(b1-4)GlcNAc(b1-4)]Man(a1-3)[Gal(b1-4)GlcNAc(b1-2)[Gal(b1-4)GlcNAc(b1-6)]Man(a1-6)]Man(b1-4)GlcNAc(b1-4)GlcNAc", "summary_of_the_method": "as §1"}, "[20]": {"molecular_target": "Gal(b1-4)GlcNAc(b1-2)[Gal(b1-4)GlcNAc(b1-6)]Man(a1-6)[Gal(b1-4)GlcNAc(b1-2)Man(a1-3)]Man(b1-4)GlcNAc(b1-4)[Fuc(a1-6)]GlcNAc", "summary_of_the_method": "as §1"}, "[21]": {"molecular_target": "Gal(b1-4)GlcNAc(b1-3)Gal(b1-4)GlcNAc", "summary_of_the_method": "as §1"}, "[22]": {"molecular_target": "Gal(b1-4)GlcNAc(b1-3)Gal(b1-4)GlcNAc(b1-2)Man(a1-3)[Gal(b1-4)GlcNAc(b1-3)Gal(b1-4)GlcNAc(b1-2)Man(a1-6)]Man(b1-4)GlcNAc(b1-4)GlcNAc", "summary_of_the_method": "as §1"}, "[23]": {"molecular_target": "Gal(b1-4)GlcNAc(b1-3)Gal(b1-4)GlcNAc(b1-2)Man(a1-3)[Gal(b1-4)GlcNAc(b1-3)Gal(b1-4)GlcNAc(b1-2)Man(a1-6)]Man(b1-4)GlcNAc(b1-4)[Fuc(a1-6)]GlcNAc", "summary_of_the_method": "as §1"}, "[24]": {"molecular_target": "Gal(b1-4)GlcNAc(b1-3)Gal(b1-4)GlcNAc(b1-3)Gal(b1-4)GlcNAc(b1-2)Man(a1-3)[Gal(b1-4)GlcNAc(b1-3)Gal(b1-4)GlcNAc(b1-3)Gal(b1-4)GlcNAc(b1-2)Man(a1-6)]Man(b1-4)GlcNAc(b1-4)GlcNAc", "summary_of_the_method": "as §1"}, "[25]": {"molecular_target": "Gal(b1-4)GlcNAc(b1-3)Gal(b1-4)GlcNAc(b1-3)Gal(b1-4)GlcNAc(b1-2)Man(a1-3)[Gal(b1-4)GlcNAc(b1-3)Gal(b1-4)GlcNAc(b1-3)Gal(b1-4)GlcNAc(b1-2)Man(a1-6)]Man(b1-4)GlcNAc(b1-4)[Fuc(a1-6)]GlcNAc", "summary_of_the_method": "as §1"}, "[26]": {"molecular_target": "Gal(b1-4)GlcNAc(b1-3)Gal(b1-4)GlcNAc(b1-3)Gal(b1-4)GlcNAc(b1-3)Gal(b1-4)GlcNAc(b1-2)Man(a1-3)[Gal(b1-4)GlcNAc(b1-3)Gal(b1-4)GlcNAc(b1-3)Gal(b1-4)GlcNAc(b1-3)Gal(b1-4)GlcNAc(b1-2)Man(a1-6)]Man(b1-4)GlcNAc(b1-4)GlcNAc", "summary_of_the_method": "as §1"}, "[27]": {"molecular_target": "Gal(b1-4)GlcNAc(b1-3)Gal(b1-4)GlcNAc(b1-3)Gal(b1-4)GlcNAc(b1-3)Gal(b1-4)GlcNAc(b1-2)Man(a1-3)[Gal(b1-4)GlcNAc(b1-3)Gal(b1-4)GlcNAc(b1-3)Gal(b1-4)GlcNAc(b1-3)Gal(b1-4)GlcNAc(b1-2)Man(a1-6)]Man(b1-4)GlcNAc(b1-4)[Fuc(a1-6)]GlcNAc", "summary_of_the_method": "as §1"}, "[28]": {"molecular_target": "Gal(b1-4)GlcNAc(b1-3)Gal(b1-4)GlcNAc(b1-3)Gal(b1-4)GlcNAc(b1-3)Gal(b1-4)GlcNAc(b1-3)Gal(b1-4)GlcNAc(b1-2)Man(a1-3)[Gal(b1-4)GlcNAc(b1-3)Gal(b1-4)GlcNAc(b1-3)Gal(b1-4)GlcNAc(b1-3)Gal(b1-4)GlcNAc(b1-3)Gal(b1-4)GlcNAc(b1-2)Man(a1-6)]Man(b1-4)GlcNAc(b1-4)[Fuc(a1-6)]GlcNAc", "summary_of_the_method": "as §1"}, "Gal(b1-6)Gal": {"molecular_target": "Gal(b1-6)Gal", "summary_of_the_method": "as §1"}}, "note": "The full list was thinned out, with the strongest signals kept by preference."}
{"binder": "PX14367A-bth-493-35-493 (Bacteroides thetaiotaomicron) (protein) VSSDQVAVAGNAERLFNGAWYNLFEYGTTYANIGYRALQCQDDMMASDVVSRPKYGFNSSYQFNDVAIPSDGRTSFAWYLIYKTIDNCNTAISIKGDSEELRQAQGQALALRAFCYLHLVQHYQFTYLKDKDAPCVPIYTEPTTSGTKPKGKSTVAQVYQQIFDDLNLAQDYLTNYVRKGDGQKFKPNTDVVNGLMARAYLLTGQWGEAAKAAEAARKGYSLMTTTAEYEGFNNISNKEWIWGSPQTLSQSDASYNFYYLDATYVGAYSSFMADPHLMDTFVKGDIRLPLFQWMREGYLGYKKFHMRSDDTADLVLMRSAEMYLIEAEAKVRDGVALDQAVAPLNTLRTARGVGNYDVTGKTKEQVIDEILMERRRELWGEGFGITDVLRNQKAVERMALSEDMQKTEVDCWQEGGSFAKRNPLGHWFLNFPDGKAFSANSSYYLYAIPEKEINANPNL", "values": [{"measurement": "glycan array binding signal (z-score)", "setting": "[1]", "result": -0.358}, {"measurement": "glycan array binding signal (z-score)", "setting": "[2]", "result": -0.51}, {"measurement": "glycan array binding signal (z-score)", "setting": "[3]", "result": -0.256}, {"measurement": "glycan array binding signal (z-score)", "setting": "[4]", "result": -0.668}, {"measurement": "glycan array binding signal (z-score)", "setting": "[5]", "result": 0.408}, {"measurement": "glycan array binding signal (z-score)", "setting": "[6]", "result": -0.482}, {"measurement": "glycan array binding signal (z-score)", "setting": "[7]", "result": -0.25}, {"measurement": "glycan array binding signal (z-score)", "setting": "[8]", "result": -0.421}, {"measurement": "glycan array binding signal (z-score)", "setting": "Gal(a1-2)Gal", "result": -0.084}, {"measurement": "glycan array binding signal (z-score)", "setting": "[9]", "result": 3.93}, {"measurement": "glycan array binding signal (z-score)", "setting": "[10]", "result": 1.39}, {"measurement": "glycan array binding signal (z-score)", "setting": "[11]", "result": -0.152}, {"measurement": "glycan array binding signal (z-score)", "setting": "[12]", "result": -0.11}, {"measurement": "glycan array binding signal (z-score)", "setting": "[13]", "result": -0.392}, {"measurement": "glycan array binding signal (z-score)", "setting": "[14]", "result": -0.406}, {"measurement": "glycan array binding signal (z-score)", "setting": "[15]", "result": 1.44}, {"measurement": "glycan array binding signal (z-score)", "setting": "[16]", "result": -0.354}, {"measurement": "glycan array binding signal (z-score)", "setting": "[17]", "result": 3.6}, {"measurement": "glycan array binding signal (z-score)", "setting": "[18]", "result": -0.174}, {"measurement": "glycan array binding signal (z-score)", "setting": "[19]", "result": -0.334}, {"measurement": "glycan array binding signal (z-score)", "setting": "[20]", "result": -0.167}, {"measurement": "glycan array binding signal (z-score)", "setting": "[21]", "result": -0.81}, {"measurement": "glycan array binding signal (z-score)", "setting": "[22]", "result": 3.94}, {"measurement": "glycan array binding signal (z-score)", "setting": "[23]", "result": 7.69}, {"measurement": "glycan array binding signal (z-score)", "setting": "[24]", "result": 2.81}, {"measurement": "glycan array binding signal (z-score)", "setting": "[25]", "result": 2.6}, {"measurement": "glycan array binding signal (z-score)", "setting": "[26]", "result": 1.4}, {"measurement": "glycan array binding signal (z-score)", "setting": "[27]", "result": 2.51}, {"measurement": "glycan array binding signal (z-score)", "setting": "[28]", "result": 6.87}, {"measurement": "glycan array binding signal (z-score)", "setting": "Gal(b1-6)Gal", "result": -0.332}]}
